This note sets out measurements from PubChem BioAssay (NCATS).

The structures appear in SMILES notation. Records with an inconclusive call do not appear. Activity calls are given as the source filed them. Unless noted, the call rests on the fitted dose curve; in most records, active means well fitted inhibition curve with a large enough effect; inconclusive means small, poorly fitted or top-dose-only effect; inactive means no such curve, though single readings can be large or run the other way.

Test [1] in a line: High-throughput drug toxicity screening in the BPDCN cell line Gen2.2 (AID 1224824; call rule not given here;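 further: cells exposed to compounds for 48 h before reading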). The following applies: Gen2.2 BPDCN cells; at 45.8 µM (top of the series) unless noted. The essentials:
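CellTiter-Glo luminescence after 48 h compound exposure of Gen2.2 cells; percent activity set with DMSO as 100% and bortezomib (9.2 uM final) as 0%. Cells seeded at 500 per well, RPMI + 10% FBS, 37 °C.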

The nature of test [2]: High-throughput drug toxicity screening in the BPDCN cell line Cal-1 (AID 1224825; call rule not given here). The following applies: Cal-1 BPDCN cell viability, qHTS; at 45.8 µM (top of the series) unless noted. In a few lines:
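Viability of the BPDCN line Cal-1 is measured as ATP-based luminescence (CellTiter-Glo) following 48 h incubation with compounds. Percent activity uses DMSO-treated wells as 100% and 9.2 uM bortezomib as 0%.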
(In general: qHTS replaces the single test concentration by a dilution series.)

Test [3] is described as follows: qHTS assay for measurement of the activity of small molecule inhibitors on Zika virus induced Caspase-3 activity in human iPSC derived neural progenitor cells (hNPCs) (AID 1224857). Further: % of control where 0% means no effect; nearly all actives have a fitted effect of over 65% in size. The essentials:
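Caspase-3/7 induction by a 6-hour ZIKV infection was quantified with a luminescent Caspase-Glo 3/7 reagent incubated 30 minutes at room temperature. Compounds were preincubated with hNPCs for 1 hour; inhibition was calculated against uninfected and infected control wells.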

A short description of test [4]: qHTS assay for measurement of the activity of small molecule inhibitors on Zika virus induced Caspase-3 activity in human astrocytoma cells (AID 1224859).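 Further: plate controls were ZIKV-infected untreated cells for no effect and uninfected cells for full effect.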 In a few lines: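 In SNB-19 cells plated at 250 cells/well and grown 16-20 h, compounds were applied 1 h before ZIKV (2 FFU/cell). Six hours later caspase-3/7 luminescence was recorded.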
Test [5] in a line: qHTS Screen of the MIPE 4.0 Collection Against Ewings Sarcoma (RDES) (AID 1259252). Further: nearly all actives have a fitted effect of over 35% in size. Further: potency means the concentration at half of the fitted maximal effect. The essentials: (§1)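 Compound titrations go onto adherent log-phase cells 4 h after seeding, incubate 48 h at 37C, then CellTiter-Glo luminescence reports viability relative to DMSO and cell-free controls.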
Test [6] can be described thus: qHTS Screen of the MIPE 4.0 Collection Against Ewings Sarcoma (TC71) (AID 1259253). Further: nearly all actives have a fitted effect of over 40% in size. Further: potency means the concentration at half of the fitted maximal effect. The essentials:
as §1

Test [7] is described as follows: qHTS Screen of the MIPE 4.0 Collection Against Ewings Sarcoma (EW8) (AID 1259255). Further: nearly all actives have a fitted effect of over 35% in size. Further: potency means the concentration at half of the fitted maximal effect.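 On viability: 100% = DMSO-treated cells and 0% = medium-only wells without cells.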 In a few lines:
as §1

Test [8] is described as follows: qHTS profiling of the MIPE4 collection as inhibitors of Plasmodium falciparum (DD2) proliferation (AID 743345; call rule not given here). The following applies: P. falciparum Dd2 in erythrocytes, SYBR Green DNA, 72 h; at 28.5 µM (top of the series) unless noted. In a few lines: (§2)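 Parasite DNA was quantified by SYBR Green I fluorescence (ex 485, em 535 nm) after overnight lysis in saponin/Triton buffer at room temperature. Cultures at 0.3% parasitemia and 2.5% hematocrit were first exposed to compound for 72 h at 37 C; signals were normalised to artemisinin (0.29 uM) and vehicle wells.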

Test [9] in a line: qHTS profiling of the MIPE4 collection as inhibitors of Plasmodium falciparum (DD2) proliferation (Rep 2) (AID 743346; call rule not given here). Conditions: P. falciparum Dd2 in erythrocytes, SYBR Green DNA, 72 h; at 28.5 µM (top of the series) unless noted. The essentials:
as §2

Test [10] in a line: qHTS profiling of the MIPE4 collection as inhibitors of Plasmodium falciparum (HB3) proliferation (AID 743347; call rule not given here;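 further: plate controls were DMSO vehicle wells for no effect and artemisinin wells for full effect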). Conditions: P. falciparum HB3 in erythrocytes, SYBR Green DNA, 72 h; at 28.5 µM (top of the series) unless noted. In a few lines:
as §2

For `CC(C)OC(=O)[C@H](C)N[P@](=O)(OC[C@H]1O[C@@H](n2ccc(=O)[nH]c2=O)[C@](C)(F)[C@H]1O)Oc1ccccc1`, the cell viability, % of control (lower = more cytotoxic) in test [1] worked out at 128%. Further, the viability (% of control) in [2] amounted to 88.9%. Besides, the Potency result in test [3], in test [4], in test [5], in test [6] and in test [7] was “inactive” in each case.

Turning to `C=C1C(=CC=C2CCC[C@]3(C)[C@@H]([C@H](C)CCCC(C)(C)O)CC[C@@H]23)C[C@@H](O)C[C@@H]1O`, the parasite growth remaining, % of DMSO control (lower = more inhibition) in test [8] is 95.2%. In addition, the parasite growth, % of control (lower = inhibition) in test [9] is 22.4%. For the same compound, the cell viability, % of control (lower = more cytotoxic) in test [1] was found to be 20.5%. Also, the viability (% of control) in test [2] stood at 6.91%. Besides, the Potency result in test [3] and in test [4] was “inactive” in each case. The results for the Potency in test [5], in test [6] and in test [7] were 2.64 µM (active), 2.96 µM (active) and 5.26 µM (active), respectively.

As to `NC(=O)N1CCC(CC(=O)N2CCC([C@H]3c4ncc(Br)cc4CCc4cc(Cl)cc(Br)c43)CC2)CC1`, the parasite growth remaining, % of DMSO control (lower = more inhibition) in test [8] was found to be 10.6%. Further, in [9], the parasite growth, % of control (lower = inhibition) was found to be 13.1%. In addition, the growth, % of control in test [10] stood at 9.54%. Moreover, the cell viability, % of control (lower = more cytotoxic) in test [1] worked out at 82.6%. In addition, the viability (% of control) in test [2] stood at 6.4%. The Potency entry in [3] and in [4] was “inactive” each time. The Potency was 20.9 µM (active) in test [5], 16.6 µM (active) in test [6] and 16.6 µM (active) in test [7].

As to `O=C1NCCc2[nH]c(-c3ccncc3)cc21`, the parasite growth remaining, % of DMSO control (lower = more inhibition) in test [8] turned out to be 39%. The same compound came in with a parasite growth, % of control (lower = inhibition) in test [9] of 17.3%. The cell viability, % of control (lower = more cytotoxic) in test [1] came to 3.21%. In addition, the viability (% of control) in [2] was found to be 12.4%. In addition, the Potency entry in test [3] and in test [4] was “inactive” in each case. The values for the Potency in test [5], in test [6] and in test [7] were 3.32 µM (active), 2.64 µM (active) and 3.32 µM (active), respectively.

`Cc1cnc(Nc2ccc(N3CCN(C)CC3)cc2)nc1Nc1cccc(S(=O)(=O)NC(C)(C)C)c1`: the parasite growth remaining, % of DMSO control (lower = more inhibition) in [8] was determined as 8.81%. Further, the parasite growth, % of control (lower = inhibition) in [9] is 12.4%. In addition, the cell viability, % of control (lower = more cytotoxic) in test [1] came out at 2.75%. Further, the viability (% of control) in test [2] came out at 1.93%. In addition, the Potency entry in test [3] and in [4] was “inactive” each time. For the same compound, the Potency in [5] is 2.64 µM (active); in test [6] it was 2.64 µM (active); in test [7], 2.09 µM (active).

On to `COc1cc(C)c(Sc2cnc(NC(=O)c3ccc(CNC(C)C(C)(C)C)cc3)s2)cc1C(=O)N1CCN(C(C)=O)CC1` (stereo not given), for which the parasite growth remaining, % of DMSO control (lower = more inhibition) in test [8] was 11%. Besides, in test [9], the parasite growth, % of control (lower = inhibition) came to 17.2%. The cell viability, % of control (lower = more cytotoxic) in [1] was 4.37%. Moreover, the viability (% of control) in [2] is 3.38%. Moreover, the Potency entry in test [3] and in test [4] was “inactive” in each case. The Potency in [5] was 16.6 µM (active); in test [6], 14.8 µM (active); in test [7], 1.48 µM (active).

With `C[C@H](CCC(=O)O)[C@H]1CC[C@H]2[C@@H]3[C@H](O)C[C@@H]4C[C@H](O)CC[C@]4(C)[C@@H]3CC[C@]12C`, the cell viability, % of control (lower = more cytotoxic) in [1] was determined as 114%. Besides, the viability (% of control) in [2] turned out to be 97.2%. In addition, the Potency entry in test [3], in test [4], in test [5], in test [6] and in test [7] was “inactive” in each case.

For the compound `C=C1C[C@@]2(O)O[C@@]3(C[C@H]2C(C)C)[C@H](C)CC[C@H]13`, the cell viability, % of control (lower = more cytotoxic) in test [1] worked out at 67.8%. The viability (% of control) in test [2] was 101%. In addition, the Potency entry in test [3], in test [4], in test [5], in test [6] and in test [7] was “inactive” throughout.

On to `CNC(=O)Nc1ccc(-c2nc(N3CC4CCC(C3)O4)c3cnn(C4CCC5(CC4)OCCO5)c3n2)cc1`, for which the parasite growth remaining, % of DMSO control (lower = more inhibition) in test [8] came out at 7.38%. This compound also gave a parasite growth, % of control (lower = inhibition) in test [9] of 8.34%. Further, the cell viability, % of control (lower = more cytotoxic) in [1] was 17.6%. Besides, in test [2], the viability (% of control) came out at 8.62%. For the same compound, the Potency entry in [3] and in [4] was “inactive” in each case. For the same compound, the Potency was 0.0469 µM (active) in test [5], 0.0132 µM (active) in [6] and 0.0132 µM (active) in [7].

`COC(=O)C=CC(=O)OC`: in [8], the parasite growth remaining, % of DMSO control (lower = more inhibition) was 97.5%. This compound also gave a parasite growth, % of control (lower = inhibition) in [9] of 71.3%. For the same compound, the cell viability, % of control (lower = more cytotoxic) in test [1] is 35.4%. Further, the viability (% of control) in test [2] was found to be 101%. The Potency result in test [3] and in [4] was “inactive” each time. The Potency in test [5] is 8.33 µM (active); in [6], 18.7 µM (active); in test [7] it was 26.4 µM (active).
